Mcl-1 Bim block = inhibitors of Bim peptide binding to Mcl-1, primary screen, biochemical, bead-based flow cytometry, multiplex; Induced myeloid leukemia cell differentiation protein Mcl-1 (Homo sapiens), Q07820; Bim peptide-Mcl-1 binding; inhibition, % at 10 µM; actives 0.1% (n = 190,000); in the data active = inhibition above about 40%;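 also: 0% = no compound tracer wells and 100% = peptide blocker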
Target sequence (Q07820 whole entry, looked up): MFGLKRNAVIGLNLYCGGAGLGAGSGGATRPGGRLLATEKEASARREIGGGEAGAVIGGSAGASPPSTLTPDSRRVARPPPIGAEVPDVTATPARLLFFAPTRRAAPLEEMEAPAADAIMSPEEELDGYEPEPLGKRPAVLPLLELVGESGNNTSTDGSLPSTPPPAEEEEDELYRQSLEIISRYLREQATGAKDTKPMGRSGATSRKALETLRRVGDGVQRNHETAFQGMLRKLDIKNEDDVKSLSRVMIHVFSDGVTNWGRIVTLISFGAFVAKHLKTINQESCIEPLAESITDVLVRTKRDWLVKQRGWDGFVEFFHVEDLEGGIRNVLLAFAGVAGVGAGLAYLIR
L929 necroptosis = inhibitors of zVAD-triggered necroptosis, primary screen, L929 cells; L929 zVAD necroptosis rescue, ATP luminescence, 24 h; with zVAD 60 µM; viability rescue, % at 10 µM; actives 0.38% (n = 220,000); AID 1377, 2008;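 active = activation, scaled between plate controls, above about 75%, limit read from the data; inactive = activation under that limit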;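 also: 0% = zVAD with DMSO and 100% = DMSO alone without zVAD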
TNF necrop inh = inhibitors of TNF-alpha triggered necroptosis, primary screen, cell-based, Jurkat FADD-/-, single concentration; actives 0.068% (n = 220,000); AID 463075, 2010; activation (protection from cell death), % at 10 µM; Jurkat FADD-/- TNF necroptosis rescue, ATP luminescence, 24 h; 0 = TNF only, 100 = no-TNF cells;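 active = activation, meaning protection from cell death, of at least 50% relative to plate controls; inactive = activation below 50%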;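 also: necroptosis triggered by 40 ng/mL TNF-alpha added together with compound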
Mcl1 Bid PPI = Mcl-1/Bid binding inhibitors, primary screen, biochemical, TR-FRET, 1536-well. inhibition, % at 21.7 µM. actives 0.97% (n = 220,000). TR-FRET Mcl-1/Bid-Dy647 peptide binding. Induced myeloid leukemia cell differentiation protein Mcl-1 (Homo sapiens), Q07820;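 active = compounds that cut the binding signal by more than half at the single screening dose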;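 also: His-tagged Mcl-1 with europium anti-His antibody binding Bid BH3 peptide; 0% = Mcl-1 plus peptide wells and 100% = peptide-only wells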
MCL1-BIM inh = inhibitors of MCL1 binding to BIM-BH3, primary screen, biochemical, fluorescence polarization. GST-MCL1 / FITC-Bim-BH3 fluorescence polarization. actives 0.68% (n = 320,000). inhibition, % at 10.9 µM. Induced myeloid leukemia cell differentiation protein Mcl-1 (Homo sapiens), Q07820. AID 2057, 2009;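 active = inhibition above the mean inhibition of all tested compounds plus 3 SD, set per campaign, cut at about 40% in these data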;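 also: 0% = DMSO wells and 100% = unlabeled Bim-BH3 peptide control; higher means more loss of mP so more displacement of Bim peptide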
Mcl1-Noxa inh = Mcl-1/Noxa binding inhibitors, primary screen, biochemical, TR-FRET, 1536-well; Induced myeloid leukemia cell differentiation protein Mcl-1 (Homo sapiens), Q07820; TR-FRET Mcl-1/Noxa peptide binding, 2 h; inhibition, % at 21.7 µM; actives 1.5% (n = 220,000); AID 1022, 2008;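 active = compounds that cut the protein-peptide binding signal by more than 50% relative to plate controls in a single-dose test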;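 also: His-tagged Mcl-1 with rhodamine Noxa BH3 peptide and terbium anti-His antibody; 0% = Mcl-1 plus Noxa peptide wells and 100% = peptide-only wells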
An asterisk follows results filed as active; . = no result given. Sampled rows, rich in hits. Any-hit rate of the full collection: about 2.4%.

SMILES | Mcl-1 Bim block | L929 necroptosis | TNF necrop inh | Mcl1 Bid PPI | MCL1-BIM inh | Mcl1-Noxa inh
CCOC(=O)C1(CCOc2ccccc2)CCN(Cc2cccc(OC)c2O)CC1 | . | . | . | . | 11 | .
COc1ccc(C(=O)Nc2cc3c4c(c2)CC(=O)N4CCC3)cc1 | . | . | . | . | 6 | .
Nc1nonc1N/N=C/c1c(O)ccc2ccccc12 | 1 | 2 | 8 | -21 | 7 | 51*
CC(=O)OCCNc1cc(SCc2ccco2)c2nonc2c1[N+](=O)[O-] | -1 | -1 | -2 | -17 | 36 | 32
Cc1ccc(-c2nn(C)c(=O)c3ccccc23)cc1CNC(=O)Cn1nc(-c2ccccc2)c2ccccc2c1=O | -31 | 0 | 0 | 77* | . | -23
CC(=O)N1CC=C2C(C#N)=C(N)C(C#N)(C#N)[C@H](c3ccoc3)[C@H]2C1 | -4 | 2 | 1 | -19 | 52* | -10
O=C(c1cccc(Cl)c1)N(Cc1ccco1)C1CCS(=O)(=O)C1 (stereo not drawn) | . | . | . | . | 7 | .
COc1cc(/C=N/Nc2ccc(C(=O)O)cc2)ccc1O | 2 | 0 | -1 | -51 | 13 | 63*
CC(=O)Nc1ccc(C2=NNC(=NCC3CCCO3)SC2)cc1 (stereo not drawn) | 1 | 1 | 0 | 3 | 2 | 61*
Nc1n[nH]c(=S)n1/N=C1/C(=O)Nc2ccccc21 | 0 | 4 | 1 | 22 | . | 71*
Cc1ccc(NC(=O)CN2C(=O)N/C(=C/c3ccco3)C2=O)cc1 | 1 | 0 | -3 | -23 | 25 | 61*
CC(=O)c1sc(NC(=O)COc2ccccc2)nc1C | 0 | 2 | 0 | -22 | -4 | 6
CCCCc1ccc(NC(=O)Nc2cnccn2)cc1 | . | . | . | . | -1 | .
COc1ccc(-c2cc(-c3ccccc3)c(C#N)c(S(C)(=O)=O)n2)cc1 | 0 | 7 | -18 | -9 | -5 | -7
COc1ccc(C2C=C(c3ccc(C)cc3)Nc3ncnn32)cc1 (stereo not drawn) | -3 | 0 | -2 | -113 | . | 9
CC(C)(C)C(=O)Nc1ccc(N2CCCC2)cc1 | -1 | 0 | 0 | -55 | 11 | 56*
Cc1oc(-c2ccc(Cl)cc2)nc1CS(=O)CC(=O)NCCCN1CC(C)CC(C)C1 (stereo not drawn) | . | . | . | . | -1 | .
O=C(CNC(=O)c1ccncc1)N/N=C/c1ccccn1 | -3 | 3 | 0 | -10 | 17 | 11
O=[N+]([O-])c1ccc(Sc2cccc[n+]2[O-])c2nonc12 | . | -4 | -33 | -115 | . | 62*
COc1ccc2nc(C)cc(SCC(=O)N/N=C/c3c(OC)ccc4ccccc34)c2c1 | -12 | 1 | 2 | 64* | -6 | 3
NS(=O)(=O)c1cc2c(cc1Cl)NC(Cc1ccccc1)NS2(=O)=O (stereo not drawn) | . | 0 | -2 | 97* | -74 | -6
Cc1sc2ncn(Cc3ccccc3F)c(=O)c2c1C | -1 | 1 | 95* | -10 | 2 | 3
O=C(CSc1nnc(CNC(=O)c2ccccc2F)o1)NC1CCCC1 | . | . | . | . | 1 | .
N#CC(C(=O)Nc1ccccc1)=C1CCCCC1 | -2 | 2 | 1 | -1 | 7 | 3
COc1cccc(N/C(SCc2ccccc2C)=C(/C#N)C(=O)NCc2cccs2)c1 | -3 | 0 | 3 | 54* | 9 | 48
COc1ccccc1NC(c1cccnc1)c1ccc2cccnc2c1O (stereo not drawn) | 0 | 0 | -8 | 8 | 18 | 51*
Cc1ccc(-n2c(C)n[nH]c2=S)cc1 | -8 | 1 | 1 | -29 | -3 | 15

Compound activity from PubChem BioAssay.
